Compounds with a hit are over-represented: about 5.2% of the library has one in this group of screens.
TrxR1 substrate = qHTS Assay for Substrates of Mammalian Selenoprotein Thioredoxin Reductase 1 (TrxR1): qHTS. Thioredoxin reductase 1, cytoplasmic (Rattus norvegicus), O89049. purified TrxR1 substrate turnover, NADPH consumption readout. Potency, µM (top dose mostly 114 µM). 390,000 compounds, 0.01% hits. AID 588456, 2011; also: nearly all actives have a fitted effect of over 50% in size
Target sequence (O89049 whole entry, looked up): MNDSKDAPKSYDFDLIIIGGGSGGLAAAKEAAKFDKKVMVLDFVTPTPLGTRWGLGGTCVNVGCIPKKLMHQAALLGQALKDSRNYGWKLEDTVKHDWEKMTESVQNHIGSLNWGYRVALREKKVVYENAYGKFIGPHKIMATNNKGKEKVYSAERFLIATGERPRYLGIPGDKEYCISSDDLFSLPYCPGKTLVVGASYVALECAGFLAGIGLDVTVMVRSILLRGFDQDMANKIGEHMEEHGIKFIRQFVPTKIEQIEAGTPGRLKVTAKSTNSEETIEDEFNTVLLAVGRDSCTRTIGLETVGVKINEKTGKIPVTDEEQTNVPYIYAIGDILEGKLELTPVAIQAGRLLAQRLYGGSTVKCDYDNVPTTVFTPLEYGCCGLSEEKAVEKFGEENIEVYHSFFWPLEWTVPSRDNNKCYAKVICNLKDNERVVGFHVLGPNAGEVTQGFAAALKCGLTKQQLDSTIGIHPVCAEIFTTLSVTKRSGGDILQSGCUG
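Rat TrxR1, dispensed at 90 nM, was prereduced with 400 uM NADPH (final) for 5 min at ~22 deg C, then incubated with compound 15 min before 400 uM selenite. A first-read NADPH fluorescence drop versus no-compound background flagged substrates.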
TrxR1 inh = qHTS Assay for Inhibitors of Mammalian Selenoprotein Thioredoxin Reductase 1 (TrxR1): qHTS; Thioredoxin reductase 1, cytoplasmic (Rattus norvegicus), O89049; recombinant rTrxR1, NADPH fluorescence consumption, selenite substrate; Potency, µM (highest dose often 114 µM), hits mostly inhibitors; 390,000 compounds, 1% hits; AID 588453, 2011; also: nearly all actives have a fitted effect of over 65% in size
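Rat TrxR1 (90 nM in the dispensed reagent) was pre-reduced with 400 uM NADPH for 5 min at room temperature, then incubated with compound for 15 min. After 400 uM selenite was added, NADPH fluorescence (Ex 340/Em 450 nm) was followed for 8 min.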
Sfp inh = qHTS Assay for Inhibitors of Bacillus subtilis Sfp phosphopantetheinyl transferase (PPTase); AID 1490, 2009; Biochemical Sfp PPTase activity, qHTS; 4'-phosphopantetheinyl transferase ffp (Bacillus subtilis), Q9F4F7; Potency, µM, hits mostly inhibitors; 310,000 compounds, 3.5% hits;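 also: the enzyme is Sfp with the accession as filed and its product quenches rhodamine fluorescence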
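Buffer: 50 mM Hepes-Na pH 7.6, 10 mM MgCl2, 0.01% Nonidet P-40, 0.01% BSA. Enzyme 15 nM, pre-exposed to compound 15 min; substrates then added and fluorescence change tracked over 30 min.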
mIDH1 inhibitor = qHTS for Inhibitors of mutant isocitrate dehydrogenase 1 (IDH1): qHTS | IDH1-R132H enzyme, NADPH consumption, diaphorase/resazurin fluorescence | 390,000 compounds, 0.093% hits | AID 602179, 2012 | Potency, µM (doses to about 76.6 µM), most hits filed as inhibitors; also: nearly all actives have a fitted effect of over 65% in size
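IDH1-R132H (0.5 ug/mL) preincubated 30 min with compound, then NADPH (0.016 mM) and alpha-KG (2 mM) added; 80 min at RT, pH 7.5. Remaining NADPH coupled via diaphorase/resazurin to fluorescence (540/590 nm); concentration-response curves normalized to no-enzyme control.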
VDR inhibitor = Inhibitors of the vitamin D receptor (VDR): qHTS; Potency, µM, most hits filed as inhibitors; VDR-SRC2-3 peptide fluorescence polarization, 2 h; Vitamin D3 receptor (Homo sapiens), P11473; 400,000 compounds, 0.93% hits
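Inhibition of the VDR/SRC2-3 peptide interaction is quantified by fluorescence polarization. Compounds (23 nl, pintool) incubate with the reagents for 2 hours at ambient room temperature.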
PLK1 PBD inh = qHTS for Inhibitors of PLK1-PDB (polo-like kinase 1 - polo-box domain): Primary Screen | Potency, µM, actives largely listed as inhibitors | AID 720504, 2013 | Plk1 PBD binding of FITC phosphopeptide, fluorescence polarization | 360,000 compounds, 2.8% hits; also: series mostly up to about 57 µM; nearly all actives have a fitted effect of over 65% in size
Numbers stand for hits; n = inactive; u = inconclusive; x = no result given; [ ] = remark or other dose. Calls follow the shape of the dose curve; as a rule, active = well fitted curve in the direction sought with a large enough effect; inconclusive = small, poorly fitted or top-dose-only effect, or another doubt; inactive = no such curve, though single readings can be large; an effect the other way counts as inactive or inconclusive.

SMILES	TrxR1 substrate	TrxR1 inh	Sfp inh	mIDH1 inhibitor	VDR inhibitor	PLK1 PBD inh
Cc1cc(C)c2oc(-c3cccc(NC(=O)c4ccco4)c3)nc2c1	n	n	x	n	n	x
Oc1sc(C=Nc2ccccc2)c2ccccc12	n	n	44.7µM	n	n	n
Cc1ccc(NC(=O)/C(C#N)=N/Nc2ccc(C(=O)O)cc2)c(C)c1	n	n	n	n	n	n
CC(C)Cn1nc(NC(=O)C2CCCO2)c2cc3ccccc3nc21 (configuration not stated)	n	n	n	n	n	29.9µM
CC1(C)CC(=O)C2=C(C1)NC1=C(C(=O)c3ccccc31)C2c1ccccc1 (configuration not stated)	n	39.8µM	n	n	n	n
CCOc1ccccc1NC(=O)c1nn(-c2ccc(OC)cc2)c(=O)c2c1c1ccccc1n2C	n	n	x	x	n	x
CC1=C(C(=O)N(C)C)CC(CC(=O)NCc2cccs2)C(=O)N1CCC1=CCCCC1 (configuration not stated)	x	x	x	n	x	n
O=C1NC(=Nc2ccc(Cl)cc2)/C(=C/c2ccco2)S1	n	n	50µM	n	n	n
CCc1cccc(CC)c1NC(=S)NCCc1ccc(O)c(O)c1	n	6.3µM	n	n	n	n
COc1ccc(C(=O)NCC(=O)OCC(=O)N2CCc3ccccc32)cc1	n	n	n	n	n	n
CC1Cc2ccccc2N1C(=O)c1ccc2nccnc2c1 (configuration not stated)	n	n	n	n	n	n
COc1ccc(C(=O)Nc2ccc(-c3n[nH]c(=S)o3)cc2)cc1OC	n	n	15.8µM	n	u	11.9µM
CCOc1cc(/C=C2\C(=O)NN(c3ccccc3)C2=O)cc([N+](=O)[O-])c1O	n	n	n	n	u	17µM
Cc1ccccc1C(=O)OC1OC(=O)C(Cl)=C1Nc1ccc(C(=O)O)cc1 (configuration not stated)	n	n[11.4 µM]	n	n	u	3.8µM
Nc1ccc(S(=O)(=O)Nc2nccc(/C=C/c3ccc(Cl)cc3Cl)n2)cc1	n	n	n	n	n	n
CCN(CCS(=O)(=O)c1ccc(Cl)cc1)C(=O)Nc1ccccc1	n[2.29 µM]	n	n	n	n	n
O=C1C=CC(=O)N1c1ccccn1	n	u	x	n	n	n
CC(C)(C)c1ccc(-c2nc3cc(NC(=O)c4cccc(Br)c4)ccc3o2)cc1	n	n	x	n	n	x
CCNCc1cc(Cl)c(OCc2ccccc2)c(OCC)c1	n	n	n	n	n	n
CCc1c(C)sc(NC(=O)CSc2nc3c(c(C(F)(F)F)n2)CCc2ccccc2-3)c1C#N	n	n	44.7µM	n	n	u
CCN(CC)c1ccc2c(-c3ccc(S(=O)(=O)O)cc3S(=O)(=O)[O-])c3ccc(=[N+](CC)CC)cc-3oc2c1	n	n	89µM	u	40µM	6.7µM
Cc1cc(O)ccc1NC(=S)NC(=O)c1cncc(Br)c1	n	n	56µM	n	n	u
Cn1c2ccccc2c2c(C(=O)NCc3ccco3)cn(C3CCCCC3)c(=O)c21	n	20µM	u	n	n	u
CC(=O)N(C(C)=O)c1ncnc2c1c(-c1ccc(Cl)cc1)nn2C(C)(C)C	n	n	n	n	50.1µM	n
CCOC(=O)C1=C(O)/C(=C/c2ccc(OCC(=O)O)c(OCC)c2)SC1=Nc1ccccc1	n	n	n	n	u	n
SMILES	TrxR1 substrate	TrxR1 inh	Sfp inh	mIDH1 inhibitor	VDR inhibitor	PLK1 PBD inh
COC(=O)Cc1c(C)c2cc3c(c(C)c2oc1=O)OCN(CCc1ccccc1F)C3	n	u	x	n	n	x
O=C(C(=O)N1CCN(C(=O)OCc2ccccc2)CC1)c1cccnc1	x	x	x	x	x	n
COc1ccc(-n2ncc3c2CC(C)(C)CC3NC(=O)c2c(C)cc(=O)oc2C)cc1 (configuration not stated)	n	n	n	n	u	24µM
O=c1c(CCc2ccccc2)nc2cnc(N3CCNCC3)nc2n1CCc1ccccc1	x	x	39.8µM	x	u	x
Oc1cc2c(c(Cl)c1O)CCNC[C@H]2c1ccccc1	x	x	79µM	x	x	x
O=C(N/N=C/c1ccccn1)c1ccc([N+](=O)[O-])cc1Cl	n	n	50µM	n	n	n
CN1CCCN=C1/C=C\c1cccs1	x	x	n	x	x	x
COc1ccccc1N(O)C1CC(=O)N(c2ccc(Br)cc2)C1=O (configuration not stated)	n	45µM	n	n	50µM	3µM
Cc1ccc(C)c(N(C(=O)CCC(=O)Nc2cc(C)on2)C(C(=O)NC2CCCC2)c2ccco2)c1 (configuration not stated)	n	n	n	n	n	3.8µM
Cc1nnc2sc(-c3csc4c3CCCC4)nn12	n	n	n	n	n	n
Cc1cccc(Cl)c1NC(=O)NCCCN1CCCCC1C (configuration not stated)	x	x	x	x	x	n
Cc1cc(C)c(NC(=O)c2cc(S(=O)(=O)N3CCOCC3)ccc2F)c(C)c1	n	n	n	n	u	11µM
Cc1ccc(NC(=O)CSc2ccc(-c3ccco3)nn2)cc1	n	u	20µM	n	n	n
O=c1c2oc3ccccc3c2[nH]c(=S)n1-c1ccccc1	n	u	50µM	n	n	27µM
O=C(Oc1ccccc1)C1O[C@@H]1c1ccccc1 (some centres not stated)	x	x	n	x	n	x
CC(O)CCC(=O)NCCNC(=O)CCC(C)O (configuration not stated)	n	n	n	n	u	10.6µM
C=CCn1nnnc1-c1cccc(Cl)c1	n	n	n	n	n	27µM

Assay outcomes from PubChem.
